We go through 57 sequences from publication PMC7819943, “Rice protein-binding microarrays: a tool to detect cis-acting elements near promoter regions in rice”.

Over roughly 68,000 sequences, “fluorescence intensity (a.u.)” has its median near 9,100; the highest 2% begin near 16,000. Shown is part of a subset that was picked to be rich in the highest values.

OsWRKY34, sequence (Q0JBA9 entry or part of it): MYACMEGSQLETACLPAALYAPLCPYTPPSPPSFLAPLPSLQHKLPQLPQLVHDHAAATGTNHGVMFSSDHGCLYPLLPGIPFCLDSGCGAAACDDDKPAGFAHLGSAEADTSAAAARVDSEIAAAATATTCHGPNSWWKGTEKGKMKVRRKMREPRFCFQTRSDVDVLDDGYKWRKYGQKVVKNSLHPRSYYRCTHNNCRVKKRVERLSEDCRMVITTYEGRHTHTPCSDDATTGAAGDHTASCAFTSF

The target of the assay is OsWRKY34 (Oryza sativa, UniProt Q0JBA9 1-250). Briefly: protein-binding microarray (RPBM); PBS, 2% BSA, 51.3 ng/ul salmon testes DNA, 50 uM zinc acetate, 200 nM TF, 25 C, 1 h; high values mean tight binding. Conditions: protein: recombinant; tags: N-terminal polyhistidine and DsRed monomer fusion (pET32a); label: CyDye5-dUTP incorporated in the synthesized complementary strand; 3' TTTTT single-stranded linker to array surface; dsDNA, one strand shown. The procedure, abridged:
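Transcription factors were made in E. coli BL21-CodonPlus as N-terminal fusions to a polyhistidine tag and DsRed, then purified on Ni–NTA. After primer extension with Cy5-dUTP and blocking with 2% BSA, a custom Agilent array was exposed for 1 h at 25 °C to 200 nM protein in PBS, 2% BSA, salmon testes DNA and 50 µM zinc acetate. Washed arrays were scanned on an Axon 4000B, and the binding signal is per-feature fluorescence intensity in arbitrary units.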
Take “ACCTTTTTAAATATTTGACACTGTCGACTTTTTAGCACATCGGAGTCACCTAGTGCAG”: the binding signal was 9730 fluorescence intensity (a.u.). For the sequence “GACGCCGTTGACTTTTTATCACATATTTGACCGTTCGTCTCGGAGTCACCTAGTGCAG”, the binding signal was 20400 fluorescence intensity (a.u.). Regarding “CACTATCGGCAGTGCAGCCGGCGGCTGGGGCGGGGAGTACCGGAGTCACCTAGTGCAG”, the binding signal was 9540 fluorescence intensity (a.u.).

As to “AGTTTTTCTAGTCCTTCTTAATGCATGTGTCACCTTCTAACGGAGTCACCTAGTGCAG”, the binding signal was 10300 fluorescence intensity (a.u.). In the case of “TCCTGTGGTACCCCTGTCGCCGAATCTACGCATCTGCCAACGGAGTCACCTAGTGCAG”, the binding signal was 8140 fluorescence intensity (a.u.). “ACTAGTGGGCTGCTTGGGTGGGGAGCCCGGGCCGGCAGATCGGAGTCACCTAGTGCAG”: the binding signal is 12000 fluorescence intensity (a.u.). “ACACCGTTGACTTTTCGACTAACGTTTGACCATTTGTTTTCGGAGTCACCTAGTGCAG”: the binding signal is 49300 fluorescence intensity (a.u.). As for “ATCGGAGACTGACTGAGTGAAGGTTGGTTGGTTCACACTTCGGAGTCACCTAGTGCAG”, the figure is 8750 fluorescence intensity (a.u.); as for “TAGAGGTGGGCGGTAGGGGCTATTTCTGCAATTTTTTGGTCGGAGTCACCTAGTGCAG”, 9680 fluorescence intensity (a.u.); as for “ACCCGAGATCTGATTCACTACCGCCGCCGGATCAAGCCACCGGAGTCACCTAGTGCAG”, 8320 fluorescence intensity (a.u.). As for “ACGCCGTTGGCTTTTTAGCATATATTTGACCATTCATCTTCGGAGTCACCTAGTGCAG”, the binding signal is 8190 fluorescence intensity (a.u.). In the case of “TTGTTCTTGCTGCATTTCTTCTTCTCGTTTTTTTTTCTTTCGGAGTCACCTAGTGCAG” it was 16900 fluorescence intensity (a.u.); in that of “CTATAATTATTTGTCGACTAAATCTGCCTTTCATCTTTCTCGGAGTCACCTAGTGCAG”, 8160 fluorescence intensity (a.u.); in that of “AAACGTATGGCTGCTCTCTCTCTGCTGATGATCTCTCTCTCGGAGTCACCTAGTGCAG”, 8180 fluorescence intensity (a.u.). “GTTTAGTTGATTTCAGGGCCAGTTCTTGTGGGGTTTTCAACGGAGTCACCTAGTGCAG”: the binding signal was 8490 fluorescence intensity (a.u.).

“GTTCTCTAGCCGCTTGTGATACTCGCAATCCTAAACCACGCGGAGTCACCTAGTGCAG”: the binding signal is 8410 fluorescence intensity (a.u.). Take “ATAGTTTGTTGTTTCCCAGACATAATTTTTACTAGCTTATCGGAGTCACCTAGTGCAG”: the binding signal was 9630 fluorescence intensity (a.u.).

Turning to “CAGGTGGACGGCGGTGGTGGTGGTGGTGGTGGCGGCGATGCGGAGTCACCTAGTGCAG”, the binding signal was 17000 fluorescence intensity (a.u.). As for “GCCTCTGCCAGCCGACGGCCGTTCGGCCCTCCGCGCACGCCGGAGTCACCTAGTGCAG”, the binding signal was 8320 fluorescence intensity (a.u.). As to “AGTGGATGAGTTTGAGTTTTAGGATTTAGTGGGGTATTATCGGAGTCACCTAGTGCAG”, the binding signal is 15100 fluorescence intensity (a.u.). In the case of “GCTTTATCGTGCAAACACCTAAGCTGATAAAGGCAAAGGTCGGAGTCACCTAGTGCAG” it was 23200 fluorescence intensity (a.u.). For “CAGCTATCGTTATTCTGAAGATCCACCAAGCACAATCTTACGGAGTCACCTAGTGCAG”, the binding signal was 8280 fluorescence intensity (a.u.). As to “TTCATATTCTTTTTTTTTTCGAGGTCATACTTTTTAATTCCGGAGTCACCTAGTGCAG”, the binding signal is 12200 fluorescence intensity (a.u.).

On to “TCCTCATCTTGTGCTCTCAAGTGTTTTAAGTGCTCTCTTTCGGAGTCACCTAGTGCAG”, for which the binding signal was 10500 fluorescence intensity (a.u.). As to “GACCTGTCTACCGCCGCCCTAGTGACTAATGTTGACCACACGGAGTCACCTAGTGCAG”, the binding signal was 12000 fluorescence intensity (a.u.). As for “GTGCTACTCCATATACGTATGGCTGGTTTGGTTGGTTGAGCGGAGTCACCTAGTGCAG”, the binding signal was 21400 fluorescence intensity (a.u.).

On to “GTGTGTGCCTCCTTTTCTCTTCTTCAGTTTTCAACTCAAACGGAGTCACCTAGTGCAG”, for which the binding signal was 9440 fluorescence intensity (a.u.).

On to “CCTTAATGCTCGAGATATACTAATACTACTCCCTTTGTTTCGGAGTCACCTAGTGCAG”, for which the binding signal is 10400 fluorescence intensity (a.u.). In the case of “AGTTTTTTCCTTTTAATCTCCGACTTCACCGGGTTTTTTCCGGAGTCACCTAGTGCAG” it was 8260 fluorescence intensity (a.u.); in that of “TATTTTTTGGTTGTCCTTTGTTTTTTTAAAAAATATTTGTCGGAGTCACCTAGTGCAG”, 8170 fluorescence intensity (a.u.). Consider “ATGTCCCTAATTACTGCGTTTTCCATTTTGCTGTTTTTTACGGAGTCACCTAGTGCAG”, for which the binding signal was 16500 fluorescence intensity (a.u.). For the sequence “TTTTTCCCTGAAGCTCCTGTGTGTCATCTCTCTTTTTCTTCGGAGTCACCTAGTGCAG”, the binding signal was 11100 fluorescence intensity (a.u.). In the case of “GCCGCCGCCGCCGCCCGCGCCGATCCCCATCCATCCCGCACGGAGTCACCTAGTGCAG”, the binding signal was 8970 fluorescence intensity (a.u.). In the case of “GTGCAGTTTATACATTAACATGTTAATCCCACTTTACTACCGGAGTCACCTAGTGCAG”, the binding signal is 10300 fluorescence intensity (a.u.). “ACTGCTGCTGCATCGGCGCCTTCACCAAGATGTCAACGGACGGAGTCACCTAGTGCAG”: the binding signal was 8350 fluorescence intensity (a.u.). In the case of “ATATATATATATATATATATATATATATATATGTATGTATCGGAGTCACCTAGTGCAG” it was 10100 fluorescence intensity (a.u.); in that of “TGTCTTGGTCTTGTGGCGTTTATTGTTGCCGTCTGAGCGACGGAGTCACCTAGTGCAG”, 11000 fluorescence intensity (a.u.); in that of “ATTCCGCGCGCCGCCGCCGTCGCCGCCGCCGACGTCGCCGCGGAGTCACCTAGTGCAG”, 8920 fluorescence intensity (a.u.). With “ATCCTTTTCTTTGGCAGTCCTTGATCCCAGATCCACATTTCGGAGTCACCTAGTGCAG”, the binding signal was 9820 fluorescence intensity (a.u.). In the case of “GTAGCTCGTCGTCACTGCCCATAGTACTCTGGCTTAGCTACGGAGTCACCTAGTGCAG” it was 8030 fluorescence intensity (a.u.).

“TTGACAATGGTTGGGGTGGTGGTGGTGTTCGCGGTGATGACGGAGTCACCTAGTGCAG”: the binding signal is 31700 fluorescence intensity (a.u.). In the case of “CATTTTTTTAGCTTGTTCTTCCTTGTGTCACAAACATTTCCGGAGTCACCTAGTGCAG” it was 11300 fluorescence intensity (a.u.). In the case of “ATGGCAACGACCCAGTTCTGTCCGAGTAGGACTCCTTCCACGGAGTCACCTAGTGCAG”, the binding signal was 8310 fluorescence intensity (a.u.). As to “CCTGGTTGGTTTGGCTCGCACGTGGCGCGTCGTCCTACGCCGGAGTCACCTAGTGCAG”, the binding signal is 9870 fluorescence intensity (a.u.). With “TTATTTACAAACGAGTTCCATTTTTTTCTACGGTGATCGGCGGAGTCACCTAGTGCAG”, the binding signal was 8120 fluorescence intensity (a.u.). In the case of “TTTTTTGAGCCGTATTTTTGCTCTCTTGTTACGTTTTTTTCGGAGTCACCTAGTGCAG” it was 17100 fluorescence intensity (a.u.); in that of “TCTCTTTTCACCCACCGCACCCATCCAACTTCTCTTCTCTCGGAGTCACCTAGTGCAG”, 17900 fluorescence intensity (a.u.); in that of “TTCTTCTTCTGCCATTCCATCCATCCACCGCCGCCTCCGCCGGAGTCACCTAGTGCAG”, 8380 fluorescence intensity (a.u.). In the case of “GATTGTAGTTTGTATATGCTGCCCATTTCTGTTGTTCTTTCGGAGTCACCTAGTGCAG” it was 18900 fluorescence intensity (a.u.).

“ATCTGTATCTTTGTTTATTTTTTTTATTTTTCTCCCATTTCGGAGTCACCTAGTGCAG”: the binding signal was 10600 fluorescence intensity (a.u.). On to “CAGTTTGAGTTTTTGTTAGTTATTTCGTTTATTTTTTTTTCGGAGTCACCTAGTGCAG”, for which the binding signal was 12300 fluorescence intensity (a.u.). For the sequence “CTCCATCTCGCATCTTCTCTTTCTCTTTCTCTTTCTCTTTCGGAGTCACCTAGTGCAG”, the binding signal is 13300 fluorescence intensity (a.u.).

As to “TCCATCCCATTCCCGCCATCTCTGCATCTTCTTCTTCTTCCGGAGTCACCTAGTGCAG”, the binding signal is 9910 fluorescence intensity (a.u.). In the case of “CTTGTTACTAATATACTAGTATTTGAGTGTTACACGTTTTCGGAGTCACCTAGTGCAG” it was 8380 fluorescence intensity (a.u.); in that of “TCTCTTCTTCTTCTCCAACTTCTTTTTTCTCTTCTTCTTCCGGAGTCACCTAGTGCAG”, 9680 fluorescence intensity (a.u.); in that of “ATGCCCATTTTGTAGCGTCGATTCTTGTTTCTGCTTGATTCGGAGTCACCTAGTGCAG”, 10300 fluorescence intensity (a.u.). As to “GCCATTCCACATCAGTCCGTGCCGCTCTCTGCCCATTCTCCGGAGTCACCTAGTGCAG”, the binding signal was 18900 fluorescence intensity (a.u.).
